This passage reports outcome and AC50 results from PubChem BioAssay (EPA / NIEHS).

SMILES strings stand for the structures. Records with an inconclusive call do not appear. Calls of active or inactive are those of the source. The calls were made as follows, unless noted: active = hit-call score of the fitted dose curve at least 0.9, where 1 is the maximum; inactive = score below 0.9.

Assay [1] deals with Myc proto-oncogene protein (Homo sapiens) (UniProt P01106). Kind of assay: ATG_Myc_CIS: Attagene CIS-FACTORIAL HepG2 Assay for human Myelocytomatosis (Myc) Proto-Oncogene Transcription Factor (AID 2282990). Particulars: HepG2, Attagene cis-reporter transcription factor activity; actives raise or lower the signal. An outline of the steps: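 HepG2, transient MRTU transfection (cis promoters, endogenous TFs); 24 h dosing; TriZol RNA → oligo(dT) RT → PCR → 6-FAM primer extension → HpaI cut → CE. Bidirectional fit vs DMSO.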

Assay [2] is described as follows: ATG_NF_kB_CIS: Attagene CIS-FACTORIAL HepG2 Assay for human Nuclear Factor Kappa B (NF-kB) (AID 2282991). Particulars: HepG2 Attagene cis-factorial NF-kB reporter mRNA; actives raise or lower the signal. An outline of the steps:
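HepG2 cells transfected with cis-promoter-driven reporter units, so endogenous transcription factor activity is measured. Reporter mRNA quantified 24 h after dosing by RT-PCR and capillary electrophoresis, with bidirectional fitting against DMSO.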

A short description of assay [3]: ATG_NRF2_ARE_CIS: Attagene CIS-FACTORIAL HepG2 Assay for human Nuclear Factor Erythroid 2 Related Factor 2 (NFR2) response to Antioxidant Response Elements (ARE) (AID 2282992). Particulars: HepG2 Attagene ARE/NRF2 reporter, transcription factor activity; actives raise or lower the signal. An outline of the steps: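 Endogenous transcription factor activity read out as reporter transcript levels (RT-PCR plus capillary electrophoresis, fluorescence) in transiently transfected HepG2 cells. Measured at 24 h after dosing; gain or loss of signal fitted versus DMSO.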

A short description of assay [4]: ATG_Oct_MLP_CIS: Attagene CIS-FACTORIAL HepG2 Assay for human Octamer-Binding Transcription Factor (Oct) (AID 2282993). The following applies: HepG2 Attagene cis-factorial Oct reporter, mRNA; actives raise or lower the signal. Summed up:
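Readout is reporter transcript level from RT-PCR with fluorescent primer extension and capillary electrophoresis, fitted in both directions against DMSO. Transfected HepG2 reporter units report endogenous factor activity after 24 h dosing.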

The target in assay [5] is Cellular tumor antigen p53 (Homo sapiens) (UniProt P04637). Kind of assay: ATG_p53_CIS: Attagene CIS-FACTORIAL HepG2 Assay for human p53 Transcription Factor (AID 2282994). The following applies: HepG2 p53 cis-element reporter, Attagene mRNA; actives raise or lower the signal. Summed up:
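Endogenous p53 activity read in transiently transfected HepG2 from a cis-element-driven reporter transcript after 24 h exposure. RNA reverse-transcribed, PCR-amplified, fluorescently labelled and sized by capillary electrophoresis; gain or loss fitted against DMSO baseline.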

Assay [6] concerns the target human Peroxisome Proliferator-activated Receptor alpha (PPARa), PPARA (gene 5465) (UniProt Q07869). Kind of assay: ATG_PPARa_TRANS: Attagene TRANS-FACTORIAL HepG2 Assay for human Peroxisome Proliferator-activated Receptor alpha (PPARa) (AID 2283001; active = hit-call score of the fitted dose curve at least 0.9, where 1 is the maximum). Summed up:
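Transfected HepG2 cells treated with test chemical for 24 h. RNA isolated, reverse-transcribed with oligo(dT), PCR-amplified, FAM-labelled and HpaI-digested. Fragments sized by capillary electrophoresis; gain-of-signal fit relative to DMSO.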

The target of assay [7] is Peroxisome proliferator-activated receptor gamma (Homo sapiens) (UniProt P37231). Kind of assay: ATG_PPARg_TRANS: Attagene TRANS-FACTORIAL HepG2 Assay for human Peroxisome Proliferator-activated Receptor-gamma (PPARg) (AID 2283007; active = hit-call score of the fitted dose curve at least 0.9, where 1 is the maximum). An outline of the steps: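 HepG2 cells are transiently transfected with GAL4-UAS reporter units driven by chimeric NR-Gal4 fusions and dosed for 24 h. Reporter mRNA is quantified by RT-PCR, 6-FAM labelling, HpaI digestion and capillary electrophoresis. Induction is scored against DMSO.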

The target in assay [8] is Nuclear receptor subfamily 1 group I member 2 (Homo sapiens) (UniProt O75469). Put plainly: ATG_PXR_TRANS: Attagene TRANS-FACTORIAL HepG2 Assay for human Pregnane X Receptor (PXR) (AID 2283008; active = hit-call score of the fitted dose curve at least 0.9, where 1 is the maximum). Summed up: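 Transactivation by exogenous PXR–GAL4 fusion measured as reporter transcript induction after 24 h compound treatment of transfected human HepG2 cells. Read-out via RT-PCR and capillary electrophoresis of labelled fragments, fitted upward relative to DMSO.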

The target in assay [9] is human Peroxisome Proliferator-activated Receptor delta (PPARd), PPARD (gene 5467) (UniProt Q03181). Kind of assay: ATG_PPARd_TRANS: Attagene TRANS-FACTORIAL HepG2 Assay for human Peroxisome Proliferator-activated Receptor delta (PPARd) (AID 2283002; active = hit-call score of the fitted dose curve at least 0.9, where 1 is the maximum). An outline of the steps:
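Transient HepG2 transfection (multiple GAL4-UAS RTUs, chimeric receptor-Gal4); 24 h dosing; total RNA → oligo(dT) RT → PCR → 6-FAM primer extension → HpaI cut → CE. Positive direction vs DMSO.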

The target of assay [10] is human RAR-related Orphan Receptor gamma (RORg), RORC (gene 6097) (UniProt P51449). Put plainly: ATG_RORg_TRANS: Attagene TRANS-FACTORIAL HepG2 Assay for human RAR-related Orphan Receptor gamma (RORg) (AID 2283011; active = hit-call score of the fitted dose curve at least 0.9, where 1 is the maximum). Summed up: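 Readout: reporter transcript induction (RT-PCR, fluorescent primer extension, capillary electrophoresis) after 24 h compound exposure of transiently transfected HepG2 cells carrying a RORg-Gal4 chimera and GAL4-UAS reporters; DMSO served as baseline, with increasing signal fitted.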

The target of assay [11] is human Retinoic Acid Receptor gamma (RARg), RARG (gene 5916) (UniProt P13631). Put plainly: ATG_RARg_TRANS: Attagene TRANS-FACTORIAL HepG2 Assay for human Retinoic Acid Receptor gamma (RARg) (AID 2283009; active = hit-call score of the fitted dose curve at least 0.9, where 1 is the maximum). An outline of the steps: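 Readout: reporter transcript levels via RT-PCR, 6-FAM primer-extension labelling, HpaI digestion and capillary electrophoresis. Cells: HepG2 carrying transfected RARg-GAL4 chimera plus UAS reporter set. Dosing 24 h; DMSO negative control.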

Assay [12] deals with human Retinoic Acid Receptor beta (RARb), RARB (gene 5915) (UniProt P10826). Put plainly: ATG_RARb_TRANS: Attagene TRANS-FACTORIAL HepG2 Assay for human Retinoic Acid Receptor beta (AID 2283004; active = hit-call score of the fitted dose curve at least 0.9, where 1 is the maximum). An outline of the steps: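 HepG2 cells transiently transfected with multiplexed GAL4-UAS reporter units expressing chimeric NR–Gal4 fusions; 24 h compound exposure. Reporter mRNA quantified by RT-PCR, 6-FAM labelling, HpaI digestion and capillary electrophoresis; gain-of-signal fitted against DMSO baseline.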

Assay [13] deals with Retinoic acid receptor alpha (Homo sapiens) (UniProt P10276). Kind of assay: ATG_RARa_TRANS: Attagene TRANS-FACTORIAL HepG2 Assay for human Retinoic Acid Receptor alpha (RARa) (AID 2283005; active = hit-call score of the fitted dose curve at least 0.9, where 1 is the maximum). An outline of the steps:
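Reporter transcripts, measured by RT-PCR with fluorescent labeling and capillary electrophoresis after 24 h dosing, reflect activity of an exogenous human RARa–GAL4 fusion in transiently transfected HepG2. Fitted for increase relative to DMSO.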

Assay [14] concerns the target human RAR-related Orphan Receptor beta (RORb), RORB (gene 6096) (UniProt Q92753). Put plainly: ATG_RORb_TRANS: Attagene TRANS-FACTORIAL HepG2 Assay for human RAR-related Orphan Receptor beta (RORb) (AID 2283010; active = hit-call score of the fitted dose curve at least 0.9, where 1 is the maximum). An outline of the steps: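 HepG2, transient MRTU transfection (GAL4-UAS reporters, exogenous NR-Gal4 chimeras); 24 h compound exposure; total RNA → RT-PCR → 6-FAM primer extension → HpaI digest → CE fluorescence. Positive direction vs DMSO baseline.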

The AC50 is the concentration giving half of the maximal activity seen.

human Retinoic Acid Receptor beta (RARb), RARB (gene 5915), sequence (P10826 whole entry, looked up, the tested form may be a part): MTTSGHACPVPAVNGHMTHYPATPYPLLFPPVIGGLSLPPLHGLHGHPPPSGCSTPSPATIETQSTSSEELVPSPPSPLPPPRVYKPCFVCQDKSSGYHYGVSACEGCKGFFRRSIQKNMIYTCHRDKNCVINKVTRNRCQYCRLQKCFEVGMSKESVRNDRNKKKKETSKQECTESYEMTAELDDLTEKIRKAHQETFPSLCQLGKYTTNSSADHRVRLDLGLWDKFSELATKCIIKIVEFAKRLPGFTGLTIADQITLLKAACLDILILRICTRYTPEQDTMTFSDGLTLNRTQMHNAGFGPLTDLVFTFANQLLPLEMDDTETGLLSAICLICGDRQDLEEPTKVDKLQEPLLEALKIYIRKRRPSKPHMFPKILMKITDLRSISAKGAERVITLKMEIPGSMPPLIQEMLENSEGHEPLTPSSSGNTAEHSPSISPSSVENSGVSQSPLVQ
Peroxisome proliferator-activated receptor gamma (Homo sapiens), sequence (P37231 whole entry, looked up, the tested form may be a part): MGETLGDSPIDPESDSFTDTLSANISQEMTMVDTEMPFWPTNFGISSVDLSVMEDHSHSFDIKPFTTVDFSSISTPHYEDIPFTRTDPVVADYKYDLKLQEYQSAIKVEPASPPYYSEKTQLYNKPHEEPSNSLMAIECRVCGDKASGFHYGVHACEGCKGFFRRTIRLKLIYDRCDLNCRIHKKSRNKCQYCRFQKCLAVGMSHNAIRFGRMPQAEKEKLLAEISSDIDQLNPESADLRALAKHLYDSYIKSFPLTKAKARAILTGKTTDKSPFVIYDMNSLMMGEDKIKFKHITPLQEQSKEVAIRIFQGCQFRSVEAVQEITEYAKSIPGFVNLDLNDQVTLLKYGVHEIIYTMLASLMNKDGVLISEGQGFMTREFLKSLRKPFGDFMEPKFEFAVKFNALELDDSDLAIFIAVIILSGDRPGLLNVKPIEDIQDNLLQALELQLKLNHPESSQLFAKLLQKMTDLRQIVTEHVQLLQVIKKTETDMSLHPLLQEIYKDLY
human Peroxisome Proliferator-activated Receptor alpha (PPARa), PPARA (gene 5465), sequence (Q07869 whole entry, looked up, the tested form may be a part): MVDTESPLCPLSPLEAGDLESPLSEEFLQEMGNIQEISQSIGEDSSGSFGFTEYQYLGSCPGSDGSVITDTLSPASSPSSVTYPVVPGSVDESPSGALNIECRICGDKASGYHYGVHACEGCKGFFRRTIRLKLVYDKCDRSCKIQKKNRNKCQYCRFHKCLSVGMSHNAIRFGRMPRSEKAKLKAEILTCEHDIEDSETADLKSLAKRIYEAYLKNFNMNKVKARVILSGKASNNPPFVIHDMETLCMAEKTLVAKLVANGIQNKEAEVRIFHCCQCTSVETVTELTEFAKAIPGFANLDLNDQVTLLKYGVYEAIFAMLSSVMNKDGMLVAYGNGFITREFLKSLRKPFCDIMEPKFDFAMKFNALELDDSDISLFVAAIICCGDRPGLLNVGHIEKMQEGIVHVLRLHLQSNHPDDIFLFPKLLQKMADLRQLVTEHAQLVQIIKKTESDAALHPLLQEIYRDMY
human Retinoic Acid Receptor gamma (RARg), RARG (gene 5916), sequence (P13631 whole entry, looked up, the tested form may be a part): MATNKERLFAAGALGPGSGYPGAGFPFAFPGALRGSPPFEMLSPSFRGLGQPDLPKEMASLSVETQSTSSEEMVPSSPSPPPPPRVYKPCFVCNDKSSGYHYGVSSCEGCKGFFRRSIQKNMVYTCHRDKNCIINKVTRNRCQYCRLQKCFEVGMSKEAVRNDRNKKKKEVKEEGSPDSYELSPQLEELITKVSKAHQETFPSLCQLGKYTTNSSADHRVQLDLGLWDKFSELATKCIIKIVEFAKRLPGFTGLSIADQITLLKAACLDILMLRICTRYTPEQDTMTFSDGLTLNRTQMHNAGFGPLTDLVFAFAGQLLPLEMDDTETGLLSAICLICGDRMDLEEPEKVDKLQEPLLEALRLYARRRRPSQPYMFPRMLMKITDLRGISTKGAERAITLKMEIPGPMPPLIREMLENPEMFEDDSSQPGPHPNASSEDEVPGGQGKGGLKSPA
Myc proto-oncogene protein (Homo sapiens), sequence (P01106 whole entry, looked up): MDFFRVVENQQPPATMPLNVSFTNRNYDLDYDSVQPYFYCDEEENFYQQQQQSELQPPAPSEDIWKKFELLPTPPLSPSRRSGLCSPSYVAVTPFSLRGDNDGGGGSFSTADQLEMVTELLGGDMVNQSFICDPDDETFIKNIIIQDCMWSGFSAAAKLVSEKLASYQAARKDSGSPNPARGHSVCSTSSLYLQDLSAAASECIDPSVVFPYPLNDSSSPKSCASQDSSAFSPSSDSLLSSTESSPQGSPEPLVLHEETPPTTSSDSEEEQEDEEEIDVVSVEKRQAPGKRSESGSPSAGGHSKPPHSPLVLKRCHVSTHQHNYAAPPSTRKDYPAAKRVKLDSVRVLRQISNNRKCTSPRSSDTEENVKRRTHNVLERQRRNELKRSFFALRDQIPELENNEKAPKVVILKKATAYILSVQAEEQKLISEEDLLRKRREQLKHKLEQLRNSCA
Retinoic acid receptor alpha (Homo sapiens), sequence (P10276 whole entry, looked up, the tested form may be a part): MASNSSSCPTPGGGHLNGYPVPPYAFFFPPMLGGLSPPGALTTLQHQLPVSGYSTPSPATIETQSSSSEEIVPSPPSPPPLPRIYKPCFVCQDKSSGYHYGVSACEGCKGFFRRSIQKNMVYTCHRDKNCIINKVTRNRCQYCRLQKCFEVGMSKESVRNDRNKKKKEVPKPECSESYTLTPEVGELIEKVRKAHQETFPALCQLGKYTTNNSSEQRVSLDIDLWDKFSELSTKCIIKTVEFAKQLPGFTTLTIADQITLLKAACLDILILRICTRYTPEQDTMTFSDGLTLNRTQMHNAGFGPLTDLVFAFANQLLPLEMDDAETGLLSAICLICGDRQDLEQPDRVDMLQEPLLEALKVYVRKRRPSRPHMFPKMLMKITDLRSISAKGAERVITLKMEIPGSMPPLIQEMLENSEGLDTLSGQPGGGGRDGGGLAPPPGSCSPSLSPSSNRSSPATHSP
Nuclear receptor subfamily 1 group I member 2 (Homo sapiens), sequence (O75469 whole entry, looked up, the tested form may be a part): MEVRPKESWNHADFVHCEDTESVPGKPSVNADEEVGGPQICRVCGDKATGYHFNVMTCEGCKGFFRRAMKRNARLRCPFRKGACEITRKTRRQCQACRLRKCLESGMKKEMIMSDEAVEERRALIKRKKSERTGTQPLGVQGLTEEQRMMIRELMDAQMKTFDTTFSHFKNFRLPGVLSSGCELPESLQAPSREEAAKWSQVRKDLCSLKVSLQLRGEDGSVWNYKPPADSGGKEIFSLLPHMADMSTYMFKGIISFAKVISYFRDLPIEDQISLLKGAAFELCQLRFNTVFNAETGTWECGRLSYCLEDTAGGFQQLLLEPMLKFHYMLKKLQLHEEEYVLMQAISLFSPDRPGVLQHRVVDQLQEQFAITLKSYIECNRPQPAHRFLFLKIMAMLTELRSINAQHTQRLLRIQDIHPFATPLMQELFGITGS
human RAR-related Orphan Receptor gamma (RORg), RORC (gene 6097), sequence (P51449 whole entry, looked up, the tested form may be a part): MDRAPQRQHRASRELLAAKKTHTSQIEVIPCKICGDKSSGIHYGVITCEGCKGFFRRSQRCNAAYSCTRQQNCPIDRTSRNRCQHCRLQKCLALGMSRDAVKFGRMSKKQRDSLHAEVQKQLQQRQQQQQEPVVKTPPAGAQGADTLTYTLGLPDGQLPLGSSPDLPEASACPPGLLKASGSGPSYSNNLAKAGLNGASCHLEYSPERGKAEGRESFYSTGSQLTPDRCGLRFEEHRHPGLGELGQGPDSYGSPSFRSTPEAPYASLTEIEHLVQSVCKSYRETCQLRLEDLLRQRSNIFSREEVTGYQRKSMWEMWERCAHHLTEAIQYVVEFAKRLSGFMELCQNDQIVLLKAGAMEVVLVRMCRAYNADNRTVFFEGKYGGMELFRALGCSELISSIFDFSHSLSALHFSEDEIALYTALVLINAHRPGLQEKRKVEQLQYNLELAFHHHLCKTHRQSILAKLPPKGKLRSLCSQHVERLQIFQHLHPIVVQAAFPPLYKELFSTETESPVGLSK
human Peroxisome Proliferator-activated Receptor delta (PPARd), PPARD (gene 5467), sequence (Q03181 whole entry, looked up, the tested form may be a part): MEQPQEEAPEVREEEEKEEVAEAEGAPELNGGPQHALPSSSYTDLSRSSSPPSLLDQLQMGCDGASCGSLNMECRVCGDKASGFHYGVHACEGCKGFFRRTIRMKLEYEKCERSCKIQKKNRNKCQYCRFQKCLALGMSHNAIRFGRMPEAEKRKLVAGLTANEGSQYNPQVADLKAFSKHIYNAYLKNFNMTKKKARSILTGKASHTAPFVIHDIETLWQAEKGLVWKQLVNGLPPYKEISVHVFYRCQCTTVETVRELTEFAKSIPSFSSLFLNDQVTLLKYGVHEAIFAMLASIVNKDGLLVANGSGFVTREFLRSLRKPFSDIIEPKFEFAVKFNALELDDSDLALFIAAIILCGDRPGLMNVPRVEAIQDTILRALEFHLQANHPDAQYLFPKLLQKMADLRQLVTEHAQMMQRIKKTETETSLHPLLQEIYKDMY
Cellular tumor antigen p53 (Homo sapiens), sequence (P04637 whole entry, looked up): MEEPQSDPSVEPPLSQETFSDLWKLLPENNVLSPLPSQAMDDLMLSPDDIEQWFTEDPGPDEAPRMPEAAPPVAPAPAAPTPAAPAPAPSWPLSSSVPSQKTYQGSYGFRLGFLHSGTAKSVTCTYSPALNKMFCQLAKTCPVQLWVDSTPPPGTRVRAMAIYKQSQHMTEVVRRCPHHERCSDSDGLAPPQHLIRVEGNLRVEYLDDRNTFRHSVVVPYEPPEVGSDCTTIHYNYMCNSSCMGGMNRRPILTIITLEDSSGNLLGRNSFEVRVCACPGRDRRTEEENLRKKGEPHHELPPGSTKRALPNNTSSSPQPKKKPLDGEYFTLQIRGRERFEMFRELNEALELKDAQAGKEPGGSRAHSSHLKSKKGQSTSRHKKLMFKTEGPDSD

Regarding `CC=Cc1ccc(OC)c(OC)c1`, the compound was classed as inactive in assay [1], in [2], in assay [3], in assay [4], in [5] and in [6]. Moreover, the compound was called inactive in [7]. Besides, in assay [8], the half-maximal activity concentration (AC50) was 27.6 µM (active).
`CC(Oc1cc(Cl)ccc1Cl)C(=O)O` (stereo unspecified): the call in assay [1], in assay [2], in [3], in assay [4], in assay [5] and in assay [6] was inactive. Further, the compound was called inactive in assay [9], in assay [7], in assay [8] and in assay [10].
Turning to `CC(C)c1ccccc1O`, the outcome in [1], in [2], in assay [3], in assay [4], in assay [5] and in [6] was inactive. The compound was classed as inactive in [9] and in assay [11].
For the compound `CCCSc1ccc2nc(NC(=O)OC)[nH]c2c1`, the call in assay [1], in assay [2], in assay [3], in assay [4], in assay [5] and in assay [6] was inactive. In addition, the outcome in [9] and in assay [8] was inactive.
For `CN1C(=O)c2ccccc2C1=O`, the compound was called inactive in [1], in assay [2], in assay [3], in assay [4], in assay [5] and in assay [6]. The result in [9], in [11] and in assay [10] was inactive.
Turning to `Cc1ncc[nH]1`, the compound was called inactive in [1], in assay [2], in assay [3], in [4], in assay [5] and in [6]. The result in assay [9], in [7] and in [8] was inactive.
For the compound `OCCc1ccccc1`, the result in assay [1], in assay [2], in assay [3], in [4], in assay [5] and in [6] was inactive. Further, the compound was called inactive in [12], in [13], in [8] and in assay [10].
On to `O=C(O)CNc1ccccc1`, for which the outcome in assay [1], in assay [2], in assay [3], in assay [4], in assay [5] and in [6] was inactive. The outcome in [12], in assay [13], in assay [7], in assay [11] and in [14] was inactive. In assay [8], the AC50 is 27.3 µM (active).
As to `CCC1CCCCC1`, the call in [1], in assay [2], in assay [3], in [4], in assay [5] and in assay [6] was inactive. For the same compound, the compound was called inactive in [12], in assay [13], in assay [7], in assay [8], in assay [11] and in assay [14].
Regarding `NCc1ccco1`, the outcome in assay [1], in [2], in assay [3], in [4], in [5] and in assay [6] was inactive. The compound was called inactive in assay [9], in assay [11] and in [10].
As to `CCCC(=O)OC(C)(C)Cc1ccccc1`, the result in [1], in assay [2], in assay [4], in assay [5], in [6] and in [9] was inactive. In addition, the compound was called inactive in assay [7], in [8] and in assay [10]. The AC50 in assay [3] was 145 µM (active).
Regarding `CC(=O)O[C@H]1C[C@@H]2CC[C@@]1(C)C2(C)C`, the call in assay [1], in assay [2], in assay [3], in [4], in assay [5] and in assay [6] was inactive. Further, the call in assay [12], in assay [13], in assay [7], in assay [8] and in assay [11] was inactive.
